We go through 71 compounds from PubChem BioAssay AID624405 (Broad Institute, 2012).

In all, about 1,900 compounds went through this assay and about 250 (13%) were called active. Inconclusive results (about 4%) are left out.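 How the source made its calls: active means fitted curve reaches 40% rescue activity at or below the top valid dose, in every test run; inconclusive means test runs disagree, some active and some inactive; inactive means every run misses the threshold or moves the wrong way.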 These entries were drawn from the full list. Entries with a potency or affinity are not part of this list.

A short description of the experiment: rescue of simvastatin-induced ATP loss – cell-based, C2C12 myotubes, ATP luminescence, cherry pick, dose response (AID 624405).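 Further: myotubes are challenged with simvastatin at 10 µM to lower ATP.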 The settings on record: 48 h, scaled: DMSO wells 0, geranylgeraniol wells 100; series mostly up to 19.5 µM; rescue activity (ATP increase): at the top concentration.
With `Cc1ccc(S(=O)(=O)Nc2ccc3c(c2)C(=O)N([C@H](C)CO)C[C@@H](C)[C@H](CN(C)Cc2ccc(Cl)c(Cl)c2)O3)cc1`, the “rescue activity (ATP increase)” value was 28.3% [at 21 µM] (inactive). For the compound `CCOC(=O)C1=C(C)Nc2ccccc2N=C1NC(=O)c1cccc(S(=O)(=O)N(C)C)c1`, the “rescue activity (ATP increase)” value is -13.1% (inactive). In the case of `COc1ccc(C(=O)N2C[C@@H]3[C@H](c4ccccc42)[C@H](CO)N3Cc2ccccc2)cc1` it was 4.22% (inactive).

Consider `COC(=O)C1(C(=O)OC)NOC2C(=O)N(c3ccc(Cl)cc3Cl)C(=O)C21` (stereo unspecified), for which the “rescue activity (ATP increase)” value is 10% (inactive).

Take `C[C@@H](NC(=O)C[C@@H]1CC[C@@H]2[C@H](COC[C@H](O)CN2Cc2ccc(C(F)(F)F)cc2)O1)c1ccccc1`: the “rescue activity (ATP increase)” value is 32% (inactive). With `COc1ccc(S(=O)(=O)Nc2ccc3c(c2)C(=O)N([C@H](C)CO)C[C@H](C)[C@H](CN(C)S(=O)(=O)c2ccc(F)cc2)OCCCC[C@H](C)O3)cc1`, the “rescue activity (ATP increase)” value was 9.35% (inactive).

For the compound `CCC(C)(CCNC(=O)Cc1ccccc1)c1ccccc1OC` (stereo unspecified), the “rescue activity (ATP increase)” value was 7.25% (inactive). Take `C[C@H]1CN([C@@H](C)CO)C(=O)Cc2cc(NC(=O)CCCCCC(=O)Nc3ccccc3N)ccc2O[C@@H]1CN(C)Cc1ccc(-c2ccccc2)cc1`: the “rescue activity (ATP increase)” value is 24.2% (inactive).

For the compound `C[C@H](CO)N1C[C@H](C)[C@@H](CN(C)Cc2ccc(-c3ccccc3)cc2)Oc2ccc(NC(=O)CCCCCC(=O)Nc3ccccc3N)cc2CC1=O`, the “rescue activity (ATP increase)” value is 32% (inactive).

Turning to `C[C@H](CO)N1C[C@H](C)[C@@H](CN(C)Cc2ccc(-c3ccccc3)cc2)Oc2ccc(NC(=O)Cc3ccccc3)cc2CC1=O`, the “rescue activity (ATP increase)” value is 28.4% (inactive). For the compound `Cc1noc(C)c1S(=O)(=O)Nc1ccc2c(c1)C(=O)N([C@@H](C)CO)C[C@@H](C)[C@@H](CN(C)S(=O)(=O)c1ccc(Cl)cc1)OCCCC[C@H](C)O2`, the “rescue activity (ATP increase)” value was -4.86% (inactive). Consider `c1ccc2c(c1)CNC1(CCCCC1)C2`, for which the “rescue activity (ATP increase)” value was -4.96% (inactive). Consider `COc1ccc(S(=O)(=O)Nc2ccc3c(c2)C(=O)N([C@@H](C)CO)C[C@@H](C)[C@@H](CN(C)C(=O)Nc2cccc4ccccc24)OCCCC[C@H](C)O3)cc1`, for which the “rescue activity (ATP increase)” value was 10.9% (inactive). Regarding `C[C@@H]1CN([C@H](C)CO)C(=O)Cc2cc(NC(=O)Nc3cccc4ccccc34)ccc2O[C@H]1CN(C)CC1CCCCC1`, the “rescue activity (ATP increase)” value is 15.5% (inactive). `COc1ccc(S(=O)(=O)Nc2cccc3c2O[C@@H](CN(C)Cc2ccc(Oc4ccccc4)cc2)[C@@H](C)CN([C@@H](C)CO)C3=O)cc1`: the “rescue activity (ATP increase)” value was 15.9% (inactive). As for `C[C@H]1CCCCO[C@H](CN(C)C(=O)C2CCCCC2)[C@@H](C)CN([C@@H](C)CO)C(=O)c2cc(NC(=O)NC3CCCCC3)ccc2O1`, the “rescue activity (ATP increase)” value was 17.2% [at 21 µM] (inactive). Consider `C[C@H]1CCCCO[C@@H](CN(C)S(=O)(=O)c2ccc(Cl)cc2)[C@@H](C)CN([C@@H](C)CO)C(=O)c2cc(NS(C)(=O)=O)ccc2O1`, for which the “rescue activity (ATP increase)” value is -7.17% (inactive). As to `C[C@H](CO)N1C[C@H](C)[C@@H](CN(C)Cc2ccc(C(=O)Nc3ccccc3N)cc2)Oc2ccc(NC(=O)Nc3ccc(C(F)(F)F)cc3)cc2C1=O`, the “rescue activity (ATP increase)” value was 2.2% [at 18 µM] (inactive). As to `C[C@@H]1CN([C@@H](C)CO)C(=O)c2cc(NC(=O)Nc3ccc(C(F)(F)F)cc3)ccc2O[C@H]1CN(C)Cc1ccc(C(=O)Nc2ccccc2N)cc1`, the “rescue activity (ATP increase)” value is 10.1% (inactive).

In the case of `C[C@@H]1CN([C@H](C)CO)C(=O)c2cc(NC(=O)Nc3ccc(C(F)(F)F)cc3)ccc2O[C@@H]1CN(C)Cc1ccc(C(=O)Nc2ccccc2N)cc1`, the “rescue activity (ATP increase)” value was 29% [at 21 µM] (inactive). Turning to `C[C@@H]1CN([C@H](C)CO)C(=O)Cc2cc(N(C)C)ccc2O[C@H]1CN(C)Cc1ccc(C(=O)Nc2ccccc2N)cc1`, the “rescue activity (ATP increase)” value was 19.2% (inactive).

In the case of `CC1=CCn2c(=O)c3ccccc3c(=O)n2C1`, the “rescue activity (ATP increase)” value is 38.7% (inactive). On to `CCOC(=O)c1cc2ccc(OC)c(OC)c2c(=O)s1`, for which the “rescue activity (ATP increase)” value was -8.38% (inactive). To `COc1ccc(N(Cc2cc(=O)[nH]c3ccccc23)C(=O)c2ccco2)cc1` belongs 5.33% (inactive); to `Cc1ccnc2nc(C(=O)OCC(=O)c3ccccc3)nn12`, -9.66% (inactive). With `Cc1cc(C(=O)COC(=O)CN=C2NS(=O)(=O)c3ccccc32)c(C)n1CCc1ccc(Cl)cc1`, the “rescue activity (ATP increase)” value is -2.48% (inactive).

On to `C[C@@H]1CN([C@H](C)CO)C(=O)c2cccc(NC(=O)C3CCCCC3)c2O[C@H]1CN(C)S(=O)(=O)c1ccc(Cl)cc1`, for which the “rescue activity (ATP increase)” value is -3.58% (inactive). Turning to `O=C(c1cnn2c(C(F)F)cc(-c3ccccc3)nc12)N1CCc2ccccc21`, the “rescue activity (ATP increase)” value was -40% (inactive). As for `CCOC(=O)c1cc(=O)n(Cc2ccccc2C)c2ccccc12`, the “rescue activity (ATP increase)” value was 20.2% (inactive). For the compound `CCC(C)NC(=O)Cn1c(=O)n(CCCC(=O)NCc2ccccc2Cl)c(=O)c2ccccc21` (stereo unspecified), the “rescue activity (ATP increase)” value was -3.94% (inactive). With `C[C@H](CO)N1C[C@H](C)[C@H](CN(C)C(=O)Nc2cccc3ccccc23)OCCCC[C@H](C)Oc2ccc(NS(=O)(=O)c3ccc(Cl)cc3)cc2C1=O`, the “rescue activity (ATP increase)” value was 16.9% (inactive). On to `C[C@@H]1CN([C@@H](C)CO)C(=O)c2cc(NC(=O)c3ccncc3)ccc2O[C@@H](C)CCCCO[C@@H]1CN(C)Cc1ccc(C(F)(F)F)cc1`, for which the “rescue activity (ATP increase)” value is 21% (inactive).

For `CC(=O)c1c(C)[nH]c(C(=O)CSc2nnc(C3CCCCC3)n2N)c1C`, the “rescue activity (ATP increase)” value was 18.1% (inactive). As to `CC1CSc2nc3sc4c(c3c(=O)n21)CCCC4` (stereo unspecified), the “rescue activity (ATP increase)” value is 20.3% (inactive). As for `COc1cc2c(N3CCOCC3)cc(O)c(CC(=O)Nc3ccccc3)c2cc1OC`, the “rescue activity (ATP increase)” value is -14.5% (inactive).

For the compound `O=C(Oc1ccc(C(=S)N2CCOCC2)cc1Br)c1ccccc1F`, the “rescue activity (ATP increase)” value was -12.4% (inactive). With `C[C@@H]1CN([C@H](C)CO)S(=O)(=O)c2ccc(/C=C/c3ccccc3)cc2O[C@@H]1CN(C)C(=O)NC1CCCC1`, the “rescue activity (ATP increase)” value is 2.94% (inactive). In the case of `COc1ccc(S(=O)(=O)Nc2ccc3c(c2)CC(=O)N([C@@H](C)CO)C[C@H](C)[C@@H](CN(C)Cc2ccc(Cl)c(Cl)c2)O3)cc1`, the “rescue activity (ATP increase)” value is 27.9% (inactive). `Cc1ccc(S(=O)(=O)NNC(=O)c2snnc2C)cc1`: the “rescue activity (ATP increase)” value is -7.58% (inactive).

As to `COC(=O)c1cn(Cc2ccc(C(F)(F)F)cc2)cc(F)c1=O`, the “rescue activity (ATP increase)” value was -11.3% (inactive).

For the compound `Cc1ccc(N2N=C(C(=O)O)CCC2=O)cc1Cl`, the “rescue activity (ATP increase)” value was 16.1% (inactive). In the case of `CC(C(=O)NCC1CCCO1)n1cccc1C(=O)c1ccccc1` (stereo unspecified) it was 13% (inactive); in that of `C=C(C)C1CC=C(C)/C(=N/NC(=O)c2ccc(NC(=O)CC)cc2)C1` (stereo unspecified), -9.09% (inactive). `COc1ccc(NC(=O)c2cc(-c3cccs3)on2)cc1`: the “rescue activity (ATP increase)” value is -2.21% (inactive). Regarding `C/C(=N/Nc1nc(-c2ccc(Cl)cc2)cs1)c1cccs1`, the “rescue activity (ATP increase)” value is -40.2% (inactive).

As to `c1ccc(Nc2nc(-c3cccs3)cs2)nc1`, the “rescue activity (ATP increase)” value was 26% (inactive). In the case of `Cc1cc(C(=O)Nc2ccc3c(c2)C(=O)N(C)[C@@H]2CC[C@@H](CC(=O)N[C@H](C)c4ccccc4)O[C@@H]2CO3)no1` it was 26.1% (inactive); in that of `CCOC(=O)N1CCN(C(=O)Cc2ccsc2)CC1`, -30.6% (inactive). On to `CC(C)[C@H](NS(=O)(=O)c1ccccc1)C(=O)OCC(=O)NC(=O)NC1CCCCC1`, for which the “rescue activity (ATP increase)” value is -10.8% (inactive). In the case of `C[C@@H]1CN([C@@H](C)CO)C(=O)c2cccc(NS(=O)(=O)c3cccs3)c2O[C@@H]1CN(C)C(=O)Nc1ccc(C(F)(F)F)cc1`, the “rescue activity (ATP increase)” value is -7.49% (inactive). To `C[C@H](CO)N1C[C@H](C)[C@H](CN(C)C(=O)Nc2ccc(F)cc2)OCCCC[C@H](C)Oc2ccc(NC(=O)Cc3ccccc3)cc2C1=O` belongs -7.95% (inactive); to `Fc1ccc(CSc2nnc(CN3CCOCC3)n2-c2ccccc2)c(Cl)c1`, -26.3% (inactive). Regarding `COc1ccc(S(=O)(=O)Nc2ccc3c(c2)CC(=O)N([C@@H](C)CO)C[C@H](C)[C@H](CN(C)Cc2ccc(Cl)c(Cl)c2)O3)cc1`, the “rescue activity (ATP increase)” value is 14.6% (inactive). `C[C@H]1CN([C@@H](C)CO)C(=O)Cc2cc(NS(=O)(=O)c3ccc(F)cc3)ccc2O[C@H]1CN(C)Cc1ccccc1`: the “rescue activity (ATP increase)” value is 29.1% (inactive).

On to `COc1ccc(CN(C)C[C@@H]2Oc3ccc(NS(=O)(=O)c4ccc(F)cc4)cc3CC(=O)N([C@H](C)CO)C[C@H]2C)cc1`, for which the “rescue activity (ATP increase)” value was 35.2% [at 21 µM] (inactive). To `COc1ccc(S(=O)(=O)Nc2ccc3c(c2)C(=O)N([C@H](C)CO)C[C@H](C)[C@H](CN(C)S(=O)(=O)c2ccc(F)cc2)OCCCC[C@@H](C)O3)cc1` belongs 19.6% (inactive); to `COc1ccc(S(=O)(=O)Nc2ccc3c(c2)CC(=O)N([C@@H](C)CO)C[C@@H](C)[C@H](CN(C)Cc2ccc(Cl)c(Cl)c2)O3)cc1`, 19.7% (inactive).

Regarding `C[C@@H]1CN([C@@H](C)CO)C(=O)Cc2cc(NS(=O)(=O)c3ccc(Cl)cc3)ccc2O[C@H]1CN(C)Cc1ccc(-c2ccccc2)cc1`, the “rescue activity (ATP increase)” value was 28.9% (inactive). To `COc1ccc(S(=O)(=O)Nc2ccc3c(c2)C(=O)N([C@@H](C)CO)C[C@@H](C)[C@@H](CN(C)S(=O)(=O)c2ccc(F)cc2)OCCCC[C@H](C)O3)cc1` belongs 28.1% (inactive). Consider `COc1ccc(CN(C)C[C@@H]2Oc3ccc(NS(=O)(=O)c4ccc(Cl)cc4)cc3CC(=O)N([C@H](C)CO)C[C@H]2C)cc1`, for which the “rescue activity (ATP increase)” value is 34.8% (inactive). As to `COc1ccc(N=C2S/C(=C\c3cc(C)n(C)c3C)C(=O)N2CC(C)C)cc1`, the “rescue activity (ATP increase)” value is -33.1% (inactive). In the case of `COc1ccc(NC(=O)Nc2ccc3c(c2)C(=O)N([C@H](C)CO)C[C@H](C)[C@H](CN(C)Cc2ccc(C(F)(F)F)cc2)OCCCC[C@H](C)O3)cc1`, the “rescue activity (ATP increase)” value is -42.8% (inactive). In the case of `C[C@@H]1CN([C@H](C)CO)C(=O)Cc2cc(NC(=O)CCC(F)(F)F)ccc2O[C@H]1CN(C)Cc1ccc(Oc2ccccc2)cc1` it was 17.4% [at 21 µM] (inactive).

Consider `CN(C)S(=O)(=O)c1ccc(C(=O)NCCOc2ccc(F)cc2)cc1`, for which the “rescue activity (ATP increase)” value is -10.8% (inactive). In the case of `COc1ccc(S(=O)(=O)Nc2ccc3c(c2)C(=O)N([C@H](C)CO)C[C@H](C)[C@H](CN(C)S(=O)(=O)c2cccs2)OCCCC[C@H](C)O3)cc1`, the “rescue activity (ATP increase)” value is 5.74% (inactive). To `C[C@@H]1CCCCO[C@@H](CN(C)S(C)(=O)=O)[C@H](C)CN([C@@H](C)CO)C(=O)c2cc(NS(=O)(=O)c3ccc(F)cc3)ccc2O1` belongs 16.5% (inactive); to `Cc1oc(C(=O)O)cc1COc1cccc2cccnc12`, -12.5% (inactive). Regarding `c1ccc2c(c1)CCN(Cc1nnnn1Cc1ccc3c(c1)OCO3)C2`, the “rescue activity (ATP increase)” value was -2.57% (inactive).

Turning to `Cc1ccc(C(O)CN2C3=NCCN3c3ccccc32)cc1` (stereo unspecified), the “rescue activity (ATP increase)” value was 2.99% (inactive). For the compound `C[C@@H]1CN([C@H](C)CO)C(=O)Cc2cc(NC(=O)Nc3cccc4ccccc34)ccc2O[C@@H]1CN(C)S(=O)(=O)c1cccs1`, the “rescue activity (ATP increase)” value is 9.53% (inactive). Consider `C[C@H](CO)N1C[C@H](C)[C@@H](CN(C)C(=O)Nc2ccc(F)cc2)Oc2ccc(NC(=O)Cc3cn(C)c4ccccc34)cc2CC1=O`, for which the “rescue activity (ATP increase)” value is 4.12% [at 10 µM] (inactive).
